# RGS4 inh: Inhibitors of Regulator of G Protein Signaling (RGS) 4: qHTS | Transcreener GDP fluorescence polarization, RGS4-accelerated GTP hydrolysis | Potency, µM (series often up to 114 µM), hits mostly inhibitors | hit rate 0.039% among 390,000 | AID 504845, 2011; note: nearly all actives have a fitted effect of over 75% in size
#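 MLSMR compounds (23 nl, pin-transferred) preincubated 10 min at room temperature with a 500nM (2x) first reagent, then RGS4 at 900nM (2x) plus Transcreener GDP mix added; fluorescence polarization (620/688 nm) read before and after 90 min at 30 °C.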
# EPAC2 antag: qHTS for Antagonist of cAMP-regulated guanine nucleotide exchange factor 2 (EPAC2): primary screen. EPAC2 GEF exchange of Rap1B-BODIPY-GDP, fluorescence. hit rate 0.18% among 360,000. Rap guanine nucleotide exchange factor 4 (Homo sapiens), Q8WZA2. AID 720708, 2013. Potency, µM (series often up to 114 µM), most hits filed as inhibitors; note: nearly all actives have a fitted effect of over 45% in size
# Target sequence (Q8WZA2 whole entry, looked up): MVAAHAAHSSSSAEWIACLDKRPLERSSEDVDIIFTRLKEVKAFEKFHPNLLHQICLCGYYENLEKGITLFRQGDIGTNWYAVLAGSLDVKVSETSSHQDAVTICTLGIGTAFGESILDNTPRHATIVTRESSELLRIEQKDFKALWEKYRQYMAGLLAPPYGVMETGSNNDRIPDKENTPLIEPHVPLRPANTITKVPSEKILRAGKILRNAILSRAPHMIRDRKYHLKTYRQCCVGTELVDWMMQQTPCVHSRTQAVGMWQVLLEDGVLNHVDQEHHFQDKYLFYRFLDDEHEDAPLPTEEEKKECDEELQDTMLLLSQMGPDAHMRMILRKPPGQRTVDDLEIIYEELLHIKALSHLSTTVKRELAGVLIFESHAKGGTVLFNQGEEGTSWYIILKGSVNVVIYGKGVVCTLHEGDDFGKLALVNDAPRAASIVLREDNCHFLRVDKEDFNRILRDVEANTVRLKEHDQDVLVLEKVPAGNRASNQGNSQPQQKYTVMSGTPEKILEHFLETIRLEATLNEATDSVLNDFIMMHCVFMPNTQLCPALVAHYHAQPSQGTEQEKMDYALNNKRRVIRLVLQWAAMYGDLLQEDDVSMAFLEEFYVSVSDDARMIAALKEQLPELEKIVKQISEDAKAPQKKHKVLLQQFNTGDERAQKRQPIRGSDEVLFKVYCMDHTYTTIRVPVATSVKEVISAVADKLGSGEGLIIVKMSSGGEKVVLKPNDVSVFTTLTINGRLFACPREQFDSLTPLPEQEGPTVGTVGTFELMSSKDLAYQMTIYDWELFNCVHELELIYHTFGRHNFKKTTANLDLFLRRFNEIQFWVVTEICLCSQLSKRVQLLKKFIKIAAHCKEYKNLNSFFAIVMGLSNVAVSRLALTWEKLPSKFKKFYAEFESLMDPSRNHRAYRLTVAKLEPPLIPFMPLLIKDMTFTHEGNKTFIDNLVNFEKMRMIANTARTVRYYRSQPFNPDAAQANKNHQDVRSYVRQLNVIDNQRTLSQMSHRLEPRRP
# EPAC1 ag: qHTS for Agonist of cAMP-regulated guanine nucleotide exchange factor 3 (EPAC1): primary screen; Rap guanine nucleotide exchange factor 3 (Homo sapiens), O95398; EPAC1 agonist qHTS, biochemical assay; response scale: 100% = response to 6.5 mM cAMP; Potency, µM (highest dose often 154 µM), usual class: activators; hit rate 0.073% among 360,000; AID 720707, 2013; note: nearly all actives have a fitted effect of over 60% in size
#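 Compounds were pinned as a concentration titration into mixtures of EPAC1 (100 nM), BODIPY-GDP-loaded Rap1B (250 nM) and GDP (50 uM). After 5 min at room temperature, fluorescence was followed for 30 min; activity was scaled to 6.5 mM cAMP.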
# EPAC2 ag: qHTS for Agonist of cAMP-regulated guanine nucleotide exchange factor 4 (EPAC2): primary screen | Potency, µM (doses to about 154 µM), actives largely listed as activators | hit rate 0.079% among 360,000 | Rap guanine nucleotide exchange factor 4 (Homo sapiens), Q8WZA2 | EPAC2 activation, biochemical qHTS; response scale: 100% = 6.5 mM cAMP response; note: nearly all actives have a fitted effect of over 50% in size
#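 qHTS, titration series. 100 nM EPAC2 / 250 nM Rap1B-BODIPY-GDP / 50 uM GDP; RT; ex 480/em 540 nm, 5-min reads to 30 min. Norm. to 6.5 mM cAMP = activation.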
# EPAC1 antag: qHTS for Antagonist of cAMP-regulated guanine nucleotide exchange factor 3 (EPAC1): primary screen; EPAC1 GEF assay, Rap1b-BODIPY-GDP exchange fluorescence; Potency, µM (titrated, usually from 115 µM), hits mostly inhibitors; Rap guanine nucleotide exchange factor 3 (Homo sapiens), O95398; hit rate 0.14% among 360,000; note: nearly all actives have a fitted effect of over 50% in size
# BRCA1 expr up: qHTS Assay to Identify Small Molecule Activators of BRCA1 Expression; hit rate 1.1% among 380,000; MCF7-BRCA1-FFLuc reporter, luminescence, 48 h; response scale: scaled: vehicle 0%, 10 µM genistein 100%; Potency, µM (highest dose often 46.1 µM), most hits filed as activators; note: nearly all actives have a fitted effect of over 80% in size
#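 MCF7-BRCA1-FFLuc cells, 2000/well in phenol-red-free MEM, attached 2 h then treated 48 h at 37 C. Luciferase luminescence read 15 min after reagent; normalized to genistein maximum activation (10microM) and DMSO, concentration-response fitted.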
# Hits are given with their value; i = inactive; ? = inconclusive; nt = no result given; ! = a repeat was not active; [ ] = remark or other dose. An excerpt weighted towards active compounds, which were near 1.3% of everything screened. Calls come from the whole dose curve; as a rule, active = well fitted curve in the direction sought with a large enough effect; inconclusive = small, poorly fitted or top-dose-only effect, or another doubt; inactive = no such curve, though single readings can be large; an effect the other way counts as inactive or inconclusive.
SMILES,RGS4 inh,EPAC2 antag,EPAC1 ag,EPAC2 ag,EPAC1 antag,BRCA1 expr up
O=C(NNC(=O)c1ccc(F)cc1)c1ccncc1,i,i,i,i,i,i
CC(C)(C)N1CC(c2nc3ccccc3n2CCOc2ccccc2)CC1=O (configuration not stated),i,i,i,10µM,i,i
CC(=O)NCCc1c(Cc2ccccc2)[nH]c2ccccc12,26.7µM!,nt,nt,nt,nt,nt
CC(NC(=O)COc1ccc(Oc2ccccc2)cc1)C(=O)O (configuration not stated),i,i,i,i,i,i
CCOC(=O)CSc1nc2ccc(C)cc2cc1C#N,i,i,i,i,i,4µM
COc1ccc(C(=O)Nc2cc(C(C)C)c(O)c(S(=O)(=O)c3ccc(OC)cc3)c2C)cc1,i,nt,nt,nt,nt,5.62µM
COc1ccc(-c2nnc(SCC(=O)N3CCOCC3)o2)cc1,i,i,i,i,i,?
Cc1c(C)n(Cc2ccccc2)c2ccc(C(=O)N3CCN(c4ccccc4F)CC3)cc12,i,nt,nt,nt,nt,nt
O=C(NOCc1ccccc1)c1ccccc1,i,i,i,i,i,1.3µM
O=C(CSc1nc2ccccc2s1)CSc1nc2ccccc2s1,i,i,i,i,i,i
NC1CCN(c2cccc(Cl)n2)CC1,i,nt,nt,nt,nt,nt
Cc1noc(C)c1S(=O)(=O)N1CCCC(C(=O)N2CCC(C)CC2)C1 (configuration not stated),i,i,i,i,i,i
Cc1ccc(C(=O)NC(=S)N(C)C2CCCCC2)cc1,i,i,i,i,i,8.91µM
COc1ccc(OCc2cc(C(=O)N(C)Cc3cc(C)no3)no2)c(Cl)c1,i,i,i,i,i,4µM
O=C(CSc1ccc(-c2ccco2)nn1)c1cccc([N+](=O)[O-])c1,?,i,i,i,20µM,i
O=C(NC1=NCCS1)c1ccc(Cl)cc1,i,i,i,i,i,7.9µM
Cc1ccc(NC(=O)CCc2ccccc2)cc1C,nt,i,i,i,i,12.6µM
O=S(=O)(Nc1nccs1)c1ccc(NCc2cc(Br)cc(Br)c2O)cc1,i,2.82µM,i,i,?,i
COCCNC(=O)C1CCCN(C(=O)c2cc(C)n(C(C)(C)C)n2)CC1 (configuration not stated),nt,i,i,i,i,i
COCc1cc(=O)[nH]c(Nc2nc3ccccc3o2)n1,i,i,i,i,i,i
COc1cccc(C(=O)NCCCNC(=O)c2ccco2)c1,i,i,i,i,i,i
O=C(NCCc1ccccc1F)c1cccc2cccnc12,i,i,i,i,i,2µM
Cc1cc(C(=O)COC(=O)c2ccc(O)cc2)c(C)n1Cc1ccco1,i,i,i,i,i,2.82µM
Cn1cnnc1Sc1ccc(/C=C(\CCC(=O)O)c2nc3ccccc3s2)cc1[N+](=O)[O-],i,i,i,i,i,i
CCCCN1C[C@H](CSC)[C@@H](CC(=O)Nc2ccc(OC)cc2)C1=O,nt,i,i,i,i,i
O=C1c2cccc3c(O)ccc(c23)C(=O)N1c1ccc(Cl)cc1,i,i,100µM,112µM,i,i
COc1ccc(C(=O)Nc2cccc(/C=C(\CCC(=O)O)c3nc4ccccc4s3)c2)cc1,i[11.4 µM],i,i,i,56µM,?
O=C(CC(=O)OCc1ccccc1)OCc1ccccc1,i,i,i,i,i,i
C=CCSc1nnc(-c2ccc([N+](=O)[O-])cc2)o1,i,i,i,i,i,10µM
N#Cc1ccc(N2CCOCC2)c([N+](=O)[O-])c1,?,i,i,i,i,i
